MITF inh: blocks human microphthalmia-associated transcription factor. O75030. AlphaScreen MITF homodimerization, bead proximity signal. inhibition, % at 2.6 µM. 650,000 compounds, 0.91% hits. AID 1259374; in the data active = inhibition above about 50%
TEAD-YAP inh: TEAD-YAP interaction inhibition; HEK-TIYL cells, TEAD-Gal4/YAP UAS-luciferase luminescence; inhibition, % at 9.12 µM; 640,000 compounds, 1.4% hits; in the data active = inhibition above about 32%
GPR151 activ: activators of human GPR151; PathHunter beta-arrestin GPR151 cells, luminescence; AID 1508602; Q8TDV0; 650,000 compounds, 1% hits; activation, % at 11.2 µM; in the data active = activation above about 4.9%
FBW7 act: human FBW7 E3 ligase activation, primary screen. AlphaScreen FBW7–phospho-cyclin E peptide binding, activator screen. normalized activity (activation), % at 26.1 µM. 650,000 compounds, 0.13% hits; in the data active = normalized activity above about 1.9%;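 also: purified mutant Fbw7 with reduced substrate affinity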
GPR151 confirm: human GPR151 activation, confirmation screen; shares compounds with GPR151 activ; GPR151 PathHunter beta-arrestin cells, luminescence, 90 min; % of EA-reagent control over plate median; activation, % at 11.2 µM; 6,700 tested, under 10 active; AID 1508609;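 active = mean percent activation across replicates above the confirmation screen cutoff of 4.91%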
GPR119 counter: activates human GPR119 in a GPR151 counter-screen; activation, % at 11.2 µM; GPR119 PathHunter beta-arrestin cells, luminescence, 90 min; 0 = compound-well median, 100 = enzyme-acceptor control; shares compounds with GPR151 activ; 6,700 compounds, 0.3% hits;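 active = mean percent activation in the counterscreen above 29.09%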;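 also: counterscreen on off-target GPR119 to flag nonselective hits from the GPR151 activator screen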
Target sequence (Q8TDV5 whole entry, looked up): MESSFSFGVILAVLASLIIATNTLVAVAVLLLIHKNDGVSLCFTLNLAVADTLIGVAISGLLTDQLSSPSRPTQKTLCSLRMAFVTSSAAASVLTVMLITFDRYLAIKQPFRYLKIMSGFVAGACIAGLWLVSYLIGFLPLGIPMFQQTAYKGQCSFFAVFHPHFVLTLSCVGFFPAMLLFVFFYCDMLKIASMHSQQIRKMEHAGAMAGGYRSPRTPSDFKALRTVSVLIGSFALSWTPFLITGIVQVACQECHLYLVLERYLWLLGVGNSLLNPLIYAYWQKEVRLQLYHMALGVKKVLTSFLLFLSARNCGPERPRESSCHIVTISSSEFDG
Each line names hits and unclear results; the compound was inactive in the other large screens (follow-up assays come after a bar, where shown); ! = repeats disagree. Shown are actives, neighbours in structure and some others; about 3.4% of the full set was active somewhere.

O=C(O)/C=C\C(=O)NNC(=O)c1ccccc1[N+](=O)[O-]	none
O=[N+]([O-])c1cccc(CNc2cccc(F)c2)c1	GPR151 activ 11 | GPR151 confirm inactive | GPR119 counter inactive
Cc1cccc2nc(Cn3ccccc3=O)cn12	none
CC(=O)CC(C)C(=O)N1CCCC(c2nc(C)ncc2-c2cccc(C)c2)C1 (configuration not stated)	GPR151 activ 6.4 | GPR151 confirm inactive | GPR119 counter inactive
CC[n+]1c(/C=C2\Sc3ccccc3N2C)ccc2cccc(C)c21	TEAD-YAP inh 87, GPR151 activ 5.4 | GPR151 confirm inactive | GPR119 counter inactive
O=C(CCC(=O)Nc1ccc(Br)cc1)N/N=C/c1cccs1	GPR151 activ 6.0 | GPR151 confirm inactive | GPR119 counter inactive
O=C(O)CCCc1nc(-c2ccccc2Cl)no1	none
O=c1c2c(-c3ccccc3)csc2ncn1Cc1ccc([N+](=O)[O-])cc1	GPR151 activ 5.6 | GPR151 confirm inactive | GPR119 counter inactive
O=C(CSc1nc2ccccc2s1)NCC12CC3CC(CC(C3)C1)C2	none
CCOc1ccc(NC(=O)N2CCC(CN3CCCCCC3)CC2)cc1	none
O=C(NCc1ccccc1Cl)c1nnc(-c2ccccc2)o1	GPR151 activ 5.0 | GPR151 confirm inactive | GPR119 counter inactive
COc1ccc(C(=O)NC2CC(=O)N(c3ccc(Cl)cc3)C2)c(OC)c1 (configuration not stated)	none
CCCCNC(=O)CSc1nc(Nc2ccc3c(c2)OCO3)c2ccccc2n1	none
Cc1cc(C)c2nc3c(cc2c1)CN(Cc1ccco1)C(=O)CO3	none
CC(C)(C)CN1CCN(Cc2ccc3cccc(F)c3n2)CC1CCO (configuration not stated)	GPR151 activ 7.2 | GPR151 confirm inactive | GPR119 counter inactive
COc1ccc(Cl)cc1C(=O)N/C(=C\c1cccc([N+](=O)[O-])c1)C(=O)Nc1ccc(C)cc1C	none
O=C(NCCCO)/C(=C/c1ccccc1F)NC(=O)c1ccccc1	GPR151 activ 5.0 | GPR151 confirm inactive | GPR119 counter inactive
Cc1ccc(NC(=O)Cc2cccs2)c(Br)c1	none
COc1ccc(Cl)cc1NC(=O)CN1CCC(n2nnc3ccccc32)CC1	GPR151 activ 5.3 | GPR151 confirm inactive | GPR119 counter inactive
Cc1ccc2c(Cl)c(C(=O)Nc3ccc(F)cc3F)sc2c1	none
O=C(Cc1cccs1)N/N=C\c1ccc(O)c(O)c1	GPR151 activ 5.3 | GPR151 confirm inactive | GPR119 counter inactive
COc1cc(/C=C2\C(=O)N(C)C(=O)N(c3ccccc3)C2=O)cc(OC)c1O	none
COc1ccc2cc3cc(C(=O)NCCCN(C)Cc4ccccc4)oc3nc2c1	none
Cc1cc(Br)ccc1NC(=O)c1ccc(C#N)cc1F	GPR151 activ 13 | GPR151 confirm inactive | GPR119 counter inactive
COc1ccc(-c2noc(N(C)CC(=O)N3CCN(c4ccccc4OC)CC3)n2)cc1	GPR151 activ 6.5 | GPR151 confirm inactive | GPR119 counter inactive
Cc1ccc(-n2c3c(cc(C(=O)NCC4CCCO4)c2=O)C(=O)CC(C)(C)C3)cc1 (configuration not stated)	GPR151 activ 11 | GPR151 confirm inactive | GPR119 counter inactive
Cc1ccc(S(=O)(=O)NC(=O)N2c3ccccc3C(=O)NC2(C)C)cc1	none
COc1ccc(/C=N/NC(=O)c2ccc(=O)n(C)c2)cc1OC	GPR151 activ 10 | GPR151 confirm inactive | GPR119 counter inactive
COc1ccc(C(C)(C)C)cc1NC(=O)COn1nnc2ccc(C(F)(F)F)cc21	GPR151 activ 5.1 | GPR151 confirm inactive | GPR119 counter inactive
COc1ccc(C(=O)N/C(=C/c2ccccc2)C(=O)NC(C)C(=O)O)cc1 (configuration not stated)	GPR151 activ 8.7 | GPR151 confirm inactive | GPR119 counter inactive
COc1ccc(CC(=O)N2N=C(c3cccnc3)CC2(O)C(F)(F)F)cc1 (configuration not stated)	GPR151 activ 4.9 | GPR151 confirm inactive | GPR119 counter inactive
C=CCn1c(SC(C)C(=O)NC(N)=O)nnc1-c1ccc(C(C)(C)C)cc1 (configuration not stated)	GPR151 activ 8.2 | GPR151 confirm inactive | GPR119 counter inactive
N#Cc1cccc(NC(=O)COc2ccc(Br)cc2Cl)c1	none
CCC(=O)Nc1nnc(SCC(=O)N(CC)CC)s1	none
COc1ccc(OC)c(N2CC(O)(c3ccc(OC)c(OC)c3)[N+]3=C2SCCC3)c1 (configuration not stated)	GPR151 activ 5.4 | GPR151 confirm inactive | GPR119 counter inactive
CSc1ccccc1C(=O)Nc1cc2c3c(c1)CCN3C(=O)CC2	none
CN(C)c1ccc(C(=NO)c2ccc(N(C)C)cc2)cc1	none
CC(=O)N1CCN(Cc2nc3cc(NC(=O)c4ccc(Cl)cc4)ccc3n2C)CC1	GPR151 activ 5.4 | GPR151 confirm inactive | GPR119 counter inactive
CC(=O)c1ccc(NC(=O)C2CC(=O)N(c3ccc(C)cc3)C2)cc1 (configuration not stated)	none
COc1cc(-c2nc(Nc3ccc(Cl)cc3)c3ccccc3n2)cc(OC)c1OC	none
NC(=O)CSc1nnc2n(Cc3ccccc3)c3ccccc3n12	GPR151 activ 6.1 | GPR151 confirm inactive | GPR119 counter inactive
CCCn1c(=O)c2c(nc3n(-c4ccc(C(=O)OCC)cc4)c(C)cn23)n(C)c1=O	none
CC(=O)c1oc2ccccc2c1NC(=O)CN1CCCCC1	GPR151 activ 5.6 | GPR151 confirm inactive | GPR119 counter inactive
O=C(CN1CCOCC1)Nc1sc2c(c1C(=O)c1ccccc1)CCCC2	none
O=C1CSC(c2ccc(Cl)cc2)N1Cc1cn2ccccc2n1 (configuration not stated)	GPR151 activ 5.0 | GPR151 confirm inactive | GPR119 counter inactive
COc1ccc(/C(C)=N/NC(=O)CNC(=O)c2ccccc2O)cc1	GPR151 activ 5.3 | GPR151 confirm inactive | GPR119 counter inactive
CCOC(=O)C1CCCN(C2CC(=O)N(c3ccc(F)cc3)C2=O)C1 (configuration not stated)	none
CCOC(=O)C1=C(C)NC(SCC(N)=O)=C(C#N)C1c1cccs1 (configuration not stated)	none
Cn1nnnc1SCc1nnc(-c2cccs2)o1	GPR151 activ 7.6 | GPR151 confirm inactive | GPR119 counter inactive
CSc1nnc(C)c(=O)n1COC(=O)c1cc2ccccc2o1	GPR151 activ 7.5 | GPR151 confirm inactive | GPR119 counter inactive
Cc1ccc(NC(=O)c2cc3cc(Br)ccc3o/c2=N\c2sc3c(c2C#N)CCCC3)cc1	none
COc1ccccc1/C=C/CN1CCN(Cc2cccs2)C(CCO)C1 (configuration not stated)	GPR151 activ 6.9 | GPR151 confirm inactive | GPR119 counter inactive

Screening results: PubChem BioAssay, The Scripps Research Institute Molecular Screening Center
